# From PubChem BioAssay (NCI)
# Compounds without any hit were thinned out: in the full panel of roughly 83,000, 20% have a hit.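 Interpretation: 100, growth as untreated; towards 0, rising growth inhibition; 0, no net growth; 0 to -100, cell death. Compounds scoring below 10 were considered active.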 A number with no mark means an inactive call. The source made the active and inactive calls.
# Assays:
# Test in all cases: NCI-60 one-dose screen, 48 h (100 = growth as untreated, 0 = no growth, -100 = all killed)
# Conditions in all cases: 10 µM unless noted
# EKVX NSCLC = test system: EKVX NSCLC
# SN12C renal = test system: SN12C renal
# UO-31 renal = test system: UO-31 renal
# TK-10 renal = test system: TK-10 renal
# ACHN renal = test system: ACHN renal
# CAKI-1 renal = test system: CAKI-1 renal
# A498 renal = test system: A498 renal
# CCRF-CEM leukemia = test system: CCRF-CEM leukemia
# MOLT-4 leukemia = test system: MOLT-4 leukemia
# SR leukemia = test system: SR leukemia
# RPMI-8226 leukemia = test system: RPMI-8226 leukemia
# OVCAR-5 ovarian = test system: OVCAR-5 ovarian
# OVCAR-4 ovarian = test system: OVCAR-4 ovarian
# SK-OV-3 ovarian = test system: SK-OV-3 ovarian
# IGROV1 ovarian = test system: IGROV1 ovarian
# OVCAR-3 ovarian = test system: OVCAR-3 ovarian
# HS 578T breast = test system: HS 578T breast
# NCI/ADR-RES ovarian = test system: NCI/ADR-RES ovarian
# OVCAR-8 ovarian = test system: OVCAR-8 ovarian
# SK-MEL-2 melanoma = test system: SK-MEL-2 melanoma
SMILES,growth (EKVX NSCLC),growth (SN12C renal),growth (UO-31 renal),growth (TK-10 renal),growth (ACHN renal),growth (CAKI-1 renal),growth (A498 renal),growth (CCRF-CEM leukemia),growth (MOLT-4 leukemia),growth (SR leukemia),growth (RPMI-8226 leukemia),growth (OVCAR-5 ovarian),growth (OVCAR-4 ovarian),growth (SK-OV-3 ovarian),growth (IGROV1 ovarian),growth (OVCAR-3 ovarian),growth (HS 578T breast),growth (NCI/ADR-RES ovarian),growth (OVCAR-8 ovarian),growth (SK-MEL-2 melanoma)
C/C(=C\c1ccc(OCC(=O)O)c(Cl)c1Cl)[N+](=O)[O-],102%,106%,111%,113%,110%,93.9%,113%,102%,84.6%,72.1%,99.7%,113%,114%,94%,133%,99.9%,107%,102%,,
COc1ccc(C(=O)N2NC(=O)/C(=C/c3ccc(F)cc3)N=C2c2ccccc2)cc1,88.4%,84.7%,91.7%,96.4%,94.2%,86.1%,69.2%,,42.4%,51.5%,70.3%,95.9%,109%,103%,99%,105%,101%,81.3%,97.4%,
CCN(CC)CCOC(=O)C(c1ccccc1)(c1ccccc1)C(C)C,81.6%,88.1%,51.7%,91.6%,92.8%,66.8%,70.5%,86.4%,86.7%,84%,96%,87.2%,94.8%,81.9%,78.2%,80.5%,,79.2%,87%,
CNc1ccc(Br)c2c1C(=O)c1ccccc1C2=O,,102%,86.1%,,104%,100%,93.3%,86.1%,94.7%,101%,87.8%,111%,100%,112%,99.1%,121%,107%,103%,105%,129%
Oc1ccccc1/C=N/NC(=S)NC1CC2C=CC1C2 (stereo unspecified),95.3%,92.8%,49.8%,103%,73.6%,67.1%,96.2%,49.5%,56.6%,30.1%,63.5%,109%,78.1%,95.7%,62.2%,67.4%,98.2%,0.723% (active),84.3%,
CCCCN(CCCC)C(=N)c1ccnc2ccccc12,104%,113%,89.7%,105%,109%,108%,90.6%,8.24% (active),42.6%,92.7%,83.1%,104%,94%,,98.3%,104%,,,,
COc1ccc(CCNC2=CC(=O)CCC2)cc1OC,110%,102%,81.2%,115%,110%,102%,105%,102%,76.2%,85.9%,107%,105%,115%,105%,113%,105%,94.6%,102%,106%,
O=C(Nc1ccncc1)C(=O)c1cn(S(=O)(=O)c2ccc(Br)cc2)c2ccccc12,44.5%,46.3%,52.7%,98.2%,58%,40.6%,47.3%,,44.3%,26.1%,35%,64.4%,73.3%,93.9%,45.1%,14.7%,56.2%,9.49% (active),58.6%,
COc1ccc(Nc2ncccc2C(=O)NCc2cn(Cc3cccc(Oc4ccccc4)c3)nn2)cc1,40.1%,47.5%,40.9%,76.3%,51.2%,42.3%,27.5%,,48%,30.8%,55.4%,75.2%,71.1%,36.8%,53.5%,-4.73% (active),48.7%,16.3%,65.6%,
COc1cc2c(c(OC)c1OC)-c1ccc(N)c(=O)cc1[C@@H](NC(C)=O)CC2,51.4%,27.6%,40%,33.4%,27.5%,19.1%,-12.7% (active),21.6%,20.7%,20%,27.2%,40.5%,51%,23.9%,1.05% (active),-54.2% (active),19.6%,75.6%,16.6%,
COc1cc(/C=C/C(=O)/C=C/c2cc(OC)c3c(c2)OCO3)cc2c1OCO2,95.9%,85.4%,88.1%,136%,102%,92.6%,117%,,91.2%,33.6%,-10.5% (active),107%,104%,86.6%,90.3%,34.6%,103%,91.2%,95.4%,
O=C(Oc1ccccc1[N+](=O)[O-])C1CCCN1C(=O)OCc1ccccc1 (stereo unspecified),96.7%,98.7%,90.1%,112%,105%,93.7%,95.5%,99.1%,83.5%,82.4%,97.3%,109%,103%,108%,109%,110%,112%,,97.5%,
CCC(C)/C(=C\C#N)NCCCN/C(=C/C#N)C(C)CC (stereo unspecified),101%,99.7%,82.4%,119%,97.1%,96.5%,124%,97.4%,99.4%,90.4%,88.7%,102%,109%,105%,102%,126%,101%,105%,100%,
CN(CCCCCl)P(=O)(OCc1ccc([N+](=O)[O-])o1)C(F)(F)C[C@H](NC(=O)CNC(=O)c1ccc(N=[N+]=[N-])cc1)C(=O)NCCc1ccc(O)cc1 (stereo partly specified),102%,95.2%,84.7%,121%,106%,105%,104%,,74.7%,9.22% (active),87.3%,123%,95.2%,113%,84.3%,109%,84.4%,103%,107%,
O=C([O][Sn]([O]C(=O)c1ccccn1)([c]1ccccc1)[c]1ccccc1)c1ccccn1,92.2%,91.3%,82.4%,30.1%,100%,76.5%,101%,18.1%,88.3%,47.6%,26%,94.9%,81.3%,99.7%,74.1%,71.4%,88.5%,95.1%,93.6%,
Cc1ccc(Cc2c(C=O)nc(N)[nH]c2=O)c2ccccc12,101%,96.9%,81.2%,112%,107%,92.7%,118%,80%,86.8%,63.5%,99.6%,117%,97.6%,96.6%,106%,,109%,103%,89.6%,
CC(C)OC(=O)N1CCOCC1,,97.7%,,101%,,,90.3%,102%,110%,109%,107%,,,98.1%,,115%,97.5%,108%,,101%
CC(C)(C)OC(=O)NC(CSCc1ccccc1)C(=O)ON1C(=O)CCC1=O (stereo unspecified),113%,107%,90.8%,119%,101%,112%,110%,96.7%,97%,78.4%,97.5%,106%,121%,104%,114%,107%,115%,103%,104%,
